Test [1] concerns the target Paired box protein Pax-6 (Homo sapiens) (UniProt P26367). In words: ATG_Pax6_CIS: Attagene CIS-FACTORIAL HepG2 Assay for human Paired Box 6 (PAX6) (AID 2282956). The conditions noted are these: HepG2 CIS-FACTORIAL PAX6 reporter transcription, RNA readout; actives raise or lower the signal. The procedure, abridged:
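Transient MRTU transfection of HepG2 → compound exposure 24 h → TriZol RNA, oligo(dT) RT → PCR, 6-FAM primer extension, HpaI cut → capillary electrophoresis; activity fitted both directions against DMSO.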

Test [2] can be described thus: ATG_PXRE_CIS: Attagene CIS-FACTORIAL HepG2 Assay for human Pregnane X Receptor Element (PXRE) (AID 2282957). The conditions noted are these: HepG2 Attagene CIS-FACTORIAL PXRE reporter, mRNA; actives raise or lower the signal. The procedure, abridged: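 Transfect HepG2 with MRTUs (cis promoter elements); dose chemical, incubate 24 h; isolate RNA, RT with oligo(dT), PCR, 6-FAM label, HpaI cut, CE. Gain/loss fit vs DMSO.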

Test [3] can be described thus: ATG_PPRE_CIS: Attagene CIS-FACTORIAL HepG2 Assay for human Peroxisome Proliferator-activated Response Element (PPRE) (AID 2282958). The conditions noted are these: HepG2 PPRE cis-element reporter, Attagene transcription factor profiling; actives raise or lower the signal. The procedure, abridged:
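DMSO served as negative control and baseline for bidirectional curve fitting. Signal came from PPRE-regulated reporter mRNA in HepG2 cells, measured 24 h post-dosing by RT-PCR, 6-FAM primer extension and capillary electrophoresis.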

The nature of test [4]: ATG_RORE_CIS: Attagene CIS-FACTORIAL HepG2 Assay for human RAR-related Orphan Receptor Element (RORE) (AID 2282959). The conditions noted are these: HepG2 Attagene cis-factorial RORE reporter, mRNA; actives raise or lower the signal. The procedure, abridged:
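Transfect HepG2 with MRTUs; treat 24 h; extract RNA; RT with oligo(dT); PCR with reporter-specific primers; 6-FAM primer extension; HpaI digest 2 h at 37 C; capillary electrophoresis. Fit vs DMSO, bidirectional.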

A short description of test [5]: ATG_Sox_CIS: Attagene CIS-FACTORIAL HepG2 Assay for human SRY-box transcription factor (SOX) (AID 2282960). The conditions noted are these: HepG2 Attagene cis-factorial SOX reporter, mRNA; actives raise or lower the signal. The procedure, abridged: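 Fluorescence-labelled cDNA fragments from reporter transcripts, sized by CE, give the signal. Cells: HepG2, transiently transfected with cis-regulated reporter units. Exposure 24 h; DMSO negative control; bidirectional curve fitting.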

Test [6] addresses Signal transducer and activator of transcription 3 (Homo sapiens) (UniProt P40763). The experiment in a line: ATG_STAT3_CIS: Attagene CIS-FACTORIAL HepG2 Assay for human Signal Transducer and Activator of Transcription 3 (STAT3) (AID 2282963). The conditions noted are these: HepG2, Attagene cis-factorial STAT3 reporter transcription; actives raise or lower the signal. The method in brief: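 Values derive from bidirectional fits relative to DMSO of reporter mRNA levels, measured by RT-PCR with capillary electrophoresis, in HepG2 cells carrying transiently transfected cis-regulated reporter units and exposed 24 h.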

Test [7] is described as follows: ATG_TA_CIS: Attagene CIS-FACTORIAL HepG2 Assay for human TA Basal Promoter (AID 2282964). The conditions noted are these: HepG2 Attagene CIS-factorial TA basal promoter reporter; actives raise or lower the signal. The procedure, abridged: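 Read-out: fluorescent reporter-transcript fragments resolved by capillary electrophoresis after RT-PCR and HpaI digestion. Source: HepG2 cells carrying transiently transfected multi-reporter cis constructs, treated 24 h. Endpoint fitted bidirectionally relative to DMSO.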

A short description of test [8]: ATG_TAL_CIS: Attagene CIS-FACTORIAL HepG2 Assay for human TAL Basal Promoter (AID 2282966).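 Further: background control endpoint measuring basal TAL promoter reporter mRNA not a specific factor.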 The conditions noted are these: HepG2 Attagene cis-factorial TAL promoter reporter; actives raise or lower the signal. The method in brief: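 Fluorescence of labelled reporter cDNA fragments, resolved by capillary electrophoresis, gave the readout. Human HepG2 liver cells carried transiently transfected cis-element reporter units and were treated for 24 hours; activity was fitted bidirectionally against DMSO.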

The nature of test [9]: ATG_TGFb_CIS: Attagene CIS-FACTORIAL HepG2 Assay for human Transforming Growth Factor (TGF) (AID 2282967). The conditions noted are these: HepG2 Attagene CIS TGFb reporter, mRNA transcription; actives raise or lower the signal. The method in brief:
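Transient MRTU transfection of HepG2 (FuGene 6). Dose 24 h. TriZol RNA, oligo(dT) RT, PCR, 6-FAM primer extension, HpaI cut, CE. Bidirectional fit, DMSO = baseline.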

Test [10] in a line: ATG_VDRE_CIS: Attagene CIS-FACTORIAL HepG2 Assay for human Vitamin D Receptor Element (VDRE) (AID 2282968). The conditions noted are these: HepG2 VDRE cis-reporter transcription, actives raise or lower the signal. The method in brief:
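Cell-based multiplexed reporter format in human liver HepG2 cells, 24 h post-dose. Fluorescence from capillary electrophoresis of reporter cDNA gives the signal, with DMSO as negative control and baseline.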

The target of test [11] is Nuclear receptor subfamily 1 group I member 3 (Homo sapiens) (UniProt Q14994). The experiment in a line: ATG_CAR_TRANS: Attagene TRANS-FACTORIAL HepG2 Assay for human Constitutive Androstane Receptor (CAR) (AID 2282969; active means hit-call score of the fitted dose curve at least 0.9, where 1 is the maximum;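 further: activators raise reporter mRNA above DMSO so AC50 marks induction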). The conditions noted are these: HepG2 Attagene TRANS-FACTORIAL CAR reporter. The method in brief:
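HepG2 cells transiently transfected with GAL4-UAS reporter units; TRANS format reads activity of exogenous chimeric NR-Gal4 protein. After 24 h dosing, reporter mRNA quantified by RT-PCR, 6-FAM labelling and capillary electrophoresis; gain of signal fitted against DMSO.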

In test [12] the target is Estrogen receptor (Homo sapiens) (UniProt P03372). In words: ATG_ERa_TRANS: Attagene TRANS-FACTORIAL HepG2 Assay for human Estrogen Receptor alpha (ERa) (AID 2282970; active means hit-call score of the fitted dose curve at least 0.9, where 1 is the maximum). The conditions noted are these: HepG2 Attagene TRANS ERa GAL4 reporter, mRNA. The method in brief:
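Human liver HepG2, transient transfection of multiple GAL4-UAS reporter units; TRANS format (exogenous NR-Gal4 chimera). 24 h dosing. Readout: reporter mRNA, RT-PCR, 6-FAM primer extension, HpaI digest, capillary electrophoresis. Positive direction vs DMSO.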

In test [13] the target is X-box-binding protein 1 (Homo sapiens) (UniProt P17861). The experiment in a line: ATG_Xbp1_CIS: Attagene CIS-FACTORIAL HepG2 Assay for human X-box Binding Protein 1 (XBP1) (AID 2282972). The conditions noted are these: HepG2 XBP1 cis-element reporter, Attagene multiplex; actives raise or lower the signal. The method in brief: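 HepG2, transient MRTU transfection (cis-promoter driven), 24 h compound exposure. Total RNA → oligo(dT) RT → PCR → 6-FAM labeling → HpaI cut → CE. Bidirectional fit vs DMSO.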
Chain of X-box-binding protein 1 (Homo sapiens) (P17861 whole entry, looked up): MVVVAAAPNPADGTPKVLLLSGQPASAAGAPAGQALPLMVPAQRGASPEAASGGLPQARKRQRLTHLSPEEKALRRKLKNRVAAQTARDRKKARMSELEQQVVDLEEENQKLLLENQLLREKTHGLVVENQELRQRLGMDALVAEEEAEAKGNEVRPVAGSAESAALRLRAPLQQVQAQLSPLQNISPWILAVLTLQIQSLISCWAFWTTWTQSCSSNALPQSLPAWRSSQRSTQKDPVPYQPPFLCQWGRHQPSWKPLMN

Test [14] is described as follows: ATG_M_19_TRANS: Attagene TRANS-FACTORIAL HepG2 Assay for M19 Transcription Factor (Internal Marker) (AID 2282974; active means hit-call score of the fitted dose curve at least 0.9, where 1 is the maximum). The conditions noted are these: HepG2 Attagene TRANS-FACTORIAL M19 internal marker reporter. The procedure, abridged:
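Multiplexed TRANS format: HepG2 liver cells bearing transient GAL4-UAS reporter units, chemical treatment 24 h, reporter transcripts quantified by RT-PCR plus capillary electrophoresis. DMSO defines baseline.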

Test [15] has as its target Transcription factor Sp1 (Homo sapiens) (UniProt P08047). In words: ATG_Sp1_CIS: Attagene CIS-FACTORIAL HepG2 Assay for human Specificity Protein 1 (Sp1) (AID 2282961). The conditions noted are these: HepG2 Sp1 cis-reporter transcription, actives raise or lower the signal. The method in brief: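 Chemicals are dosed onto HepG2 cells transfected with multiple cis-promoter reporter constructs, and after 24 h reporter RNA is reverse-transcribed, PCR-amplified and resolved by capillary electrophoresis for fluorescence quantitation; activity is scored up or down against DMSO.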

Test [16] in a line: ATG_SREBP_CIS: Attagene CIS-FACTORIAL HepG2 Assay for human Sterol Regulatory Element Binding (SREBP) (AID 2282962). The conditions noted are these: HepG2 Attagene cis-factorial SREBP reporter, mRNA; actives raise or lower the signal. The method in brief:
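Transfected HepG2 (cis-regulated reporter library, endogenous TFs) → compound 24 h → total RNA → oligo(dT) RT → reporter-specific PCR → FAM primer extension, HpaI cut → CE fluorescence. Fit bidirectional vs DMSO.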

The nature of test [17]: ATG_TCF_b_cat_CIS: Attagene CIS-FACTORIAL HepG2 Assay for human T-Cell-Factor with beta-catenin (TCF/b-cat) (AID 2282965). The conditions noted are these: HepG2 TCF/beta-catenin cis-reporter transcription, actives raise or lower the signal. The method in brief:
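HepG2, transient MRTU transfection, cis-element-driven reporters (endogenous TFs). 24 h compound exposure. Readout: reporter mRNA by RT-PCR + 6-FAM primer extension, HpaI digest, capillary electrophoresis. Gain/loss fit vs DMSO baseline.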

The target of test [18] is Steroid hormone receptor ERR1 (Homo sapiens) (UniProt P11474). The experiment in a line: ATG_ERRa_TRANS: Attagene TRANS-FACTORIAL HepG2 Assay for human Estrogen-Related Receptor alpha (ERRa) (AID 2282971; active means hit-call score of the fitted dose curve at least 0.9, where 1 is the maximum). The conditions noted are these: HepG2 Attagene TRANS reporter, ERRa transactivation. The method in brief: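 Reporter transcript induction was quantified by RT-PCR and capillary electrophoresis of FAM-labelled, HpaI-cut products after 24 h treatment of HepG2 cells carrying transiently transfected GAL4-UAS reporter units and an exogenous ERRa-Gal4 fusion; activity scored as increase over DMSO.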
Chain of Steroid hormone receptor ERR1 (Homo sapiens) (P11474 whole entry, looked up, the tested form may be a part): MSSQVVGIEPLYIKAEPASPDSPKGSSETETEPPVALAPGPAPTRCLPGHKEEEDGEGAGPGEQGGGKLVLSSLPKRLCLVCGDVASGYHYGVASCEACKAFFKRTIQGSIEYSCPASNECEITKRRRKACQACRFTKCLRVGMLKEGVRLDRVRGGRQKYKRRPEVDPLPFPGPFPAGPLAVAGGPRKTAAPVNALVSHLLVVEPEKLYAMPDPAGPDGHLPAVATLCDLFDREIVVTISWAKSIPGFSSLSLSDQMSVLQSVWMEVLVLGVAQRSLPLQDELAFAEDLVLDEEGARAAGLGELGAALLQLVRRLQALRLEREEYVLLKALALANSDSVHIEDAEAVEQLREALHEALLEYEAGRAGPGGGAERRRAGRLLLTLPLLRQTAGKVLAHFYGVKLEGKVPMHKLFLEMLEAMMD

Test [19] concerns the target Estrogen-related receptor gamma (Homo sapiens) (UniProt P62508). The experiment in a line: ATG_ERRg_TRANS: Attagene TRANS-FACTORIAL HepG2 Assay for human Estrogen-Related Receptor gamma (ERRg) (AID 2282977; active means hit-call score of the fitted dose curve at least 0.9, where 1 is the maximum;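 further: hits increase reporter signal over DMSO so potencies reflect activators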). The conditions noted are these: HepG2 Attagene TRANS reporter, ERRg transactivation. The procedure, abridged: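 HepG2 cells transiently transfected with multiplexed GAL4-UAS reporter units and chimeric NR-Gal4 constructs were exposed to test chemicals for 24 h. Reporter mRNA was measured by RT-PCR, 6-FAM primer extension, HpaI digestion and capillary electrophoresis; gain-of-signal versus DMSO.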

Inconclusive results are not listed. Active and inactive are the calls of the source. How the source made its calls, unless noted: active means hit-call score of the fitted dose curve at least 0.9, where 1 is the maximum; inactive means score below 0.9.

Chain of Nuclear receptor subfamily 1 group I member 3 (Homo sapiens) (Q14994 whole entry, looked up, the tested form may be a part): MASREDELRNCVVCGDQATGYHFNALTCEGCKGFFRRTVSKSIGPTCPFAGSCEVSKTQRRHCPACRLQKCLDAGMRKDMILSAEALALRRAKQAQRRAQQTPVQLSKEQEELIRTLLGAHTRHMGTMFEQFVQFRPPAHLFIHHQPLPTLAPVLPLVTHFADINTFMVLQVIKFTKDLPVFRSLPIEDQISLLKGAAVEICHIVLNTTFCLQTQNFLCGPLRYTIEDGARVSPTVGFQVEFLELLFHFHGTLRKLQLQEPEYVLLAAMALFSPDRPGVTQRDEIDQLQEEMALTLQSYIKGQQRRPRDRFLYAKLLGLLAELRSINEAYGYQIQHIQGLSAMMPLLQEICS
Chain of Transcription factor Sp1 (Homo sapiens) (P08047 whole entry, looked up): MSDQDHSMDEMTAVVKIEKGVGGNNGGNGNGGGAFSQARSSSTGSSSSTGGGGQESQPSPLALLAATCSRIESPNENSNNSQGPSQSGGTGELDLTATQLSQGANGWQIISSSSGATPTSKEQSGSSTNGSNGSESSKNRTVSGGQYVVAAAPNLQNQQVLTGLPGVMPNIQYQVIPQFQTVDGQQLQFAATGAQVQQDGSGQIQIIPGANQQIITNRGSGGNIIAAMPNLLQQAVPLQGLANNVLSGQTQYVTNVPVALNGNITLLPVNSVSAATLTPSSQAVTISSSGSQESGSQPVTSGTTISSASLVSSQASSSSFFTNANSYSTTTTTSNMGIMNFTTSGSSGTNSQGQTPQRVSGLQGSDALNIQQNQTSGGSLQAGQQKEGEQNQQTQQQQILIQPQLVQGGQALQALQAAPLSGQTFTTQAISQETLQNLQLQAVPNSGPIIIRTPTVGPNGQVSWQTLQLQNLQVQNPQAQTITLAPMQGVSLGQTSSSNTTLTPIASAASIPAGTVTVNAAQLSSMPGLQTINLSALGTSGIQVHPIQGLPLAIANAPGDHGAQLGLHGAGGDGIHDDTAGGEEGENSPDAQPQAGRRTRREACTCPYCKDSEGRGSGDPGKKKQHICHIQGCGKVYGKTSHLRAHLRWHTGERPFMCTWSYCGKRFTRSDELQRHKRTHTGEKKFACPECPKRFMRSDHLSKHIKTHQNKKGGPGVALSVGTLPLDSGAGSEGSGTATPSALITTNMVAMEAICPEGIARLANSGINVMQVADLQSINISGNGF
Chain of Estrogen receptor (Homo sapiens) (P03372 whole entry, looked up, the tested form may be a part): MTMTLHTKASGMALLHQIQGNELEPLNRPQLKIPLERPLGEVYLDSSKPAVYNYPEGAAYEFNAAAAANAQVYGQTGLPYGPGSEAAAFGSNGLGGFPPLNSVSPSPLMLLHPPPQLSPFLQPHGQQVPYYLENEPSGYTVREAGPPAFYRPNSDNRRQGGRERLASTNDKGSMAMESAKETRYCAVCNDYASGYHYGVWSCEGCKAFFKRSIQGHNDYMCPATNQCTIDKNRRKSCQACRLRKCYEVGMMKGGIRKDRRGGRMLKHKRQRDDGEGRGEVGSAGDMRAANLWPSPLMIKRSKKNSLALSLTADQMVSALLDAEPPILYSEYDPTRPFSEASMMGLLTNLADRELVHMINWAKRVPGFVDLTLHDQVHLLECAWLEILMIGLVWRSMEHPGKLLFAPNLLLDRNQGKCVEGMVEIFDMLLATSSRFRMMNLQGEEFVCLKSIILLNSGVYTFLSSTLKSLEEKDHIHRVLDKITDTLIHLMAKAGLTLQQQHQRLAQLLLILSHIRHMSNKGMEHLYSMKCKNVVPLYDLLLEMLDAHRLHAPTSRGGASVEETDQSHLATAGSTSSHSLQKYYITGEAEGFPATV
Chain of Estrogen-related receptor gamma (Homo sapiens) (P62508 whole entry, looked up, the tested form may be a part): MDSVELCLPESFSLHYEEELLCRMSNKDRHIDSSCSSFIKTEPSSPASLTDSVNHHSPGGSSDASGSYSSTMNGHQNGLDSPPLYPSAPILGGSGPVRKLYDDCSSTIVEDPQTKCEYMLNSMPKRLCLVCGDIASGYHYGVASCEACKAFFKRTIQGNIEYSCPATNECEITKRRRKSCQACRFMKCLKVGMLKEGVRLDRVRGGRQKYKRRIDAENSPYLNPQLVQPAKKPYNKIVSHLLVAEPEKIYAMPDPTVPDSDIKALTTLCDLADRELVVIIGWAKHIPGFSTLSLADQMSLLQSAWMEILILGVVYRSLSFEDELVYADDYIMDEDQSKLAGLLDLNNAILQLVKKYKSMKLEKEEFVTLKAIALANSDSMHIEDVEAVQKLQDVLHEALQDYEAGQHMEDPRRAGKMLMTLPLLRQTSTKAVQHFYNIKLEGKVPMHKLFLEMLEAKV
Chain of Signal transducer and activator of transcription 3 (Homo sapiens) (P40763 whole entry, looked up): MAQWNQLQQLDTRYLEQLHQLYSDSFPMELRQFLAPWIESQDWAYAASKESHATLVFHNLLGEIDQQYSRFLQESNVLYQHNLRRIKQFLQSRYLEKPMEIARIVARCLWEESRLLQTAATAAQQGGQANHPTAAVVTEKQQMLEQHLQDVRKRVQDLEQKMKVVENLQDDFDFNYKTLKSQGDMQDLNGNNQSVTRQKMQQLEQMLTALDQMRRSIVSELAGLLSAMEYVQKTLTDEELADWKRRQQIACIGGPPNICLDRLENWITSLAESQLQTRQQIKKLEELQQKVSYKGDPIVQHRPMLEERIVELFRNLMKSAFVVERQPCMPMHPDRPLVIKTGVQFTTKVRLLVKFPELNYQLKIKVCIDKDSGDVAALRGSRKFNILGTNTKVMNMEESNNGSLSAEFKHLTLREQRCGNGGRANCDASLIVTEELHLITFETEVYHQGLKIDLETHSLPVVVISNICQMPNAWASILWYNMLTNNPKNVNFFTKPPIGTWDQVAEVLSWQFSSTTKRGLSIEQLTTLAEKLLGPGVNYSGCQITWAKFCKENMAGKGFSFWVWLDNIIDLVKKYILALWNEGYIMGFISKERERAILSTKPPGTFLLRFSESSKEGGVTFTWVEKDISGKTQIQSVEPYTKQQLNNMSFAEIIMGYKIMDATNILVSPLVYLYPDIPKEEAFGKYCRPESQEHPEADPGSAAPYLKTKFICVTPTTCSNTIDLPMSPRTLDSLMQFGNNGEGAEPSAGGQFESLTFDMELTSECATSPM
Chain of Paired box protein Pax-6 (Homo sapiens) (P26367 whole entry, looked up): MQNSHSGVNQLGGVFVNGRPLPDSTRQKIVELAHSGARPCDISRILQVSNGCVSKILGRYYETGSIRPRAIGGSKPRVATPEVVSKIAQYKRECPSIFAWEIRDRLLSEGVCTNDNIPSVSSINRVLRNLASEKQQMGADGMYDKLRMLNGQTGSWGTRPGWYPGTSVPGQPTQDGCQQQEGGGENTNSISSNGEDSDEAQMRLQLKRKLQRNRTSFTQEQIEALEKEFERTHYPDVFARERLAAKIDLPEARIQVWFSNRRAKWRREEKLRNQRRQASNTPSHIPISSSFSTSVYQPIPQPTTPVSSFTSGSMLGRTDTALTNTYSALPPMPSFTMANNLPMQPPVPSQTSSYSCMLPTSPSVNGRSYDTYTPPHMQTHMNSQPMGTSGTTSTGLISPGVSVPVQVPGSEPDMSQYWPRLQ

For orientation: AC50 means the midpoint of the concentration-response curve, whichever way the signal moves. With `CC(=O)OCCC1CCCCC1`, the outcome in [1], in test [3], in [4], in test [5], in [6] and in [7] was inactive. In addition, the compound was called inactive in test [8], in test [9], in test [10], in test [11], in test [12] and in test [13]. Besides, the compound was classed as inactive in test [14]. In addition, in test [2], the AC50 is 31.8 µM (active).
On to `CC=CC(=O)N(CC)c1ccccc1C`, for which the result in [1], in [4], in test [5], in [15], in test [16] and in test [6] was inactive. Moreover, the outcome in test [7], in test [17], in test [8], in test [9], in test [11] and in [12] was inactive. Further, the call in [18], in test [13] and in [14] was inactive. Further, the AC50 was 11.1 µM (active) in test [2] and 15.5 µM (active) in test [10].
For `C1CN(SSN2CCOCC2)CCO1`, the compound was classed as inactive in [1], in [2], in test [3], in [5], in [15] and in test [16]. For the same compound, the compound was classed as inactive in [6], in test [17], in [8], in test [10], in [12] and in test [18]. The compound was called inactive in test [13], in [14] and in test [19].
Turning to `Oc1ccc(Cl)cc1Cc1cc(Cl)ccc1O`, the AC50 in test [1] was 11.1 µM (active); in test [3], 4.48 µM (active); in test [16], 7.54 µM (active); in test [17], 18.8 µM (active); in [9], 11.1 µM (active); in test [10], 7 µM (active). Moreover, in [13], the AC50 was 6.64 µM (active). The result in test [2], in test [5], in test [15], in test [6], in [7] and in [8] was inactive. For the same compound, the call in test [12] was inactive.
As for `CCCCCCCCCCC=CC#N`, the result in [1], in [3], in test [5], in test [15], in [16] and in test [6] was inactive. The outcome in [7], in test [17], in test [8], in test [9], in [10] and in test [11] was inactive. For the same compound, the result in test [13] and in test [14] was inactive. Besides, the figures for the AC50 in [2] and in [12] were 27.5 µM (active) and 73.1 µM (active), respectively.
For `C=C1C2CCC(C2)C1(C)C` (configuration not stated), the result in [1], in test [3], in [4], in test [5], in test [6] and in test [7] was inactive. Besides, the compound was called inactive in test [17], in [8], in test [9], in test [10], in test [11] and in [12]. Besides, the result in test [13], in [14] and in test [19] was inactive. The AC50 in [2] is 31.4 µM (active).
For `CCCCCCCCc1ccc(Nc2ccc(CCCCCCCC)cc2)cc1`, the outcome in [1], in [3], in test [5], in test [15], in test [16] and in test [6] was inactive. Also, the outcome in test [17], in [8], in test [9], in [12], in test [18] and in test [13] was inactive. The compound was classed as inactive in test [14] and in test [19]. Moreover, the AC50 was 6.3 µM (active) in test [2] and 19.8 µM (active) in test [10].
For the compound `CC(C)C(=O)C(C)C`, the AC50 in test [1] was 42.4 µM (active); in test [5], 19.5 µM (active); in [17] it was 61.5 µM (active); in test [13], 34.7 µM (active). Moreover, the call in [2], in test [3], in [15], in test [16], in test [6] and in test [7] was inactive. The compound was called inactive in test [8], in test [9], in test [18] and in test [14].
